Screens (PubChem BioAssay)
Shown is part of a subset that was picked to be rich in hits.
ALOX12 inh = inhibitors of human 12S-lipoxygenase ALOX12; P18054; purified 12hLO, xylenol orange hydroperoxide absorbance; Potency, µM (doses to about 108 µM), without a hit: at the highest dose activity change, negative = inhibition, hits mostly inhibitors; actives 1.1% (n = 580,000); further: potency means the concentration at half of the fitted maximal effect
Target sequence (P18054 whole entry, looked up): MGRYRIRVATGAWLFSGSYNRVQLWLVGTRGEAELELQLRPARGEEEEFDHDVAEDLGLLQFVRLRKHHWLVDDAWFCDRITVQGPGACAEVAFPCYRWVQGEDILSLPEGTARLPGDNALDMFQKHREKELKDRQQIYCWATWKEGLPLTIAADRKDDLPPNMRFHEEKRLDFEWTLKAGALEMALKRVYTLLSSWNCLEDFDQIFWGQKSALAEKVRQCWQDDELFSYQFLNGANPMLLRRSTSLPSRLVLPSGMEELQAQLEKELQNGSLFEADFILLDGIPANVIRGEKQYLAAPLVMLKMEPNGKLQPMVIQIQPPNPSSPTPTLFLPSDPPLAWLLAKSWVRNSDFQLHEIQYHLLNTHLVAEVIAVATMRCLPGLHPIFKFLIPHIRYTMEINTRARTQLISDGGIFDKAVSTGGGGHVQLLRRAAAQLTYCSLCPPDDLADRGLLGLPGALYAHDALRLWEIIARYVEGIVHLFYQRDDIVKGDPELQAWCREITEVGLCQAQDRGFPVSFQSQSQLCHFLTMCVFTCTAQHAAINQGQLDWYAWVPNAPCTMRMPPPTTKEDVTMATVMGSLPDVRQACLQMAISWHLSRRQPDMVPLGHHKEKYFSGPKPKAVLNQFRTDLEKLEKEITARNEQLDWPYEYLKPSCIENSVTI
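Hydroperoxide product was detected by ferrous iron/xylenol orange as the 573 to 405 nm absorbance ratio. Arachidonic acid at 40 uM (final) was turned over for 30 min at room temperature by 150 nM human 12hLO, pH 7.0 Hepes buffer, after 15 min compound preincubation.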
TDP1 cell CPT = growth inhibition of DT40 Tdp1-/-;hTDP1 cells with camptothecin (screen for TDP1 inhibitors). actives 12% (n = 420,000). chicken DT40 Tdp1-/-;hTDP1 cells + 20 nM CPT, ATP luminescence, 48 h. Potency, µM (series often up to 46.2 µM), inactives show at the top dose activity change, negative = growth inhibition, hits mostly inhibitors; further: potency means the concentration at half of the fitted maximal effect; nearly all actives have a fitted effect of over 55% in size
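Chicken DT40 Tdp1-/- cells stably complemented with human TDP1 were seeded at 400 cells/well in medium containing 20 nM camptothecin, exposed to pin-transferred compounds, and grown at 37 °C for at least 48 hr. Viability was read as ATP luminescence.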
IL1B secr inh = blocks inflammasome-driven IL-1 beta release; THP-1 LPS/ATP IL-1B secretion, AlphaLISA, 16 h; hits give low values; actives 4.7% (n = 360,000); activity change, % at 57.5 µM; in the data active means activity change below about -50%; inconclusive means mostly about -30% to -49%
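Secreted IL-1B measured by AlphaLISA bead assay after 16 h compound exposure of THP-1 cells; compounds (final up to 57.5 uM) added 1 h before LPS (250 ng/mL) and ATP (1.25 mM) stimulation; lower signal means less secretion.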
HT1080 IDH1KD tx = toxicity to HT-1080 IDH1 knockdown cells (counter line). actives 2% (n = 360,000). HT-1080 IDH1 knockdown viability, ATP luminescence, 48 h. Potency, µM (top dose mostly 46.1 µM), inactives show top-dose activity, negative = toxicity, usual class: cytotoxic;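 further: potency means the concentration at half of the fitted maximal effect; 0% = DMSO wells and -100% = cell-free medium wells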
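After a 2 h attachment period, IDH1KD HT-1080 cells took pin-transferred compound for 48 h at 37 °C; ATP-based luminescence after 10 min room-temperature reagent incubation reported viability.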
HT1080NT lethal = kills 2HG-producing HT-1080-NT fibrosarcoma cells; actives 1.6% (n = 360,000); Potency, µM (doses to about 46.1 µM), for the others: at the top dose activity, negative = less viability, most hits filed as cytotoxic; HT-1080-NT fibrosarcoma viability, CellTiter-Glo ATP luminescence, 48 h;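 further: NT is the 2HG producing partner of a matched IDH1 knockdown line; potency means the concentration at half of the fitted maximal effect; 0% = DMSO-treated cells and -100% = media-only wells without cells; nearly all actives have a fitted effect of over 55% in size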
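Compounds were tested in concentration-response format on HT-1080-NT cells for 48 hours at 37 degrees C. Cell viability came from CellTiter-Glo luminescence; curves were classified by r2, response magnitude and activity.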
TDP1 cell noCPT = qHTS for Inhibitors of human tyrosyl-DNA phosphodiesterase 1 (TDP1): qHTS in cells in absence of CPT | DT40 Tdp1-/- hTDP1 cells, no CPT, ATP luminescence, 48 h | Potency, µM (top dose mostly 46.2 µM), for the others: top-dose activity change, negative = growth inhibition, most hits filed as inhibitors | actives 15% (n = 420,000); further: potency means the concentration at half of the fitted maximal effect; nearly all actives have a fitted effect of over 55% in size
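DT40 Tdp1-/-;hTDP1 cells, no CPT (DMSO vehicle only), 400 cells/well; compounds pin-transferred; ≥48 hr, 37 °C; CellTiter-Glo 30 min RT dark, luminescence read.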
* marks the source's active call; other numbers are inactive results; [ ] = another dose, or the depositor's remark. Unless noted, the call rests on the fitted dose curve; in most records, active means well fitted curve in the direction sought with a large enough effect; inconclusive means small, poorly fitted or top-dose-only effect, or another doubt; inactive means no such curve, though single readings can be large; an effect the other way counts as inactive or inconclusive. Unless noted, on the % scale 0 is the no-effect control and ±100 the full control effect.

Results for COC(=O)C(Cc1ccc(OC(=O)c2ccccc2C)cc1)N1Cc2ccccc2C1=O (stereo unspecified) ?
ALOX12 inh: 0%; TDP1 cell CPT: inconclusive; IL1B secr inh: 0; HT1080 IDH1KD tx: -6%; HT1080NT lethal: -5%; TDP1 cell noCPT: 18µM*

How did COc1cccc(CN2Cc3nc(-c4cc(Cl)ccc4OC)ccc3OCC2=O)c1 do in these assays?
ALOX12 inh: 0%[176 µM]

What do the screens show for `F[C@@H]1CN(C2CCC2)C[C@@H]1OCc1nc2ccccc2o1`?
ALOX12 inh: 12%[176 µM]

How did O=C(NCc1ccco1)c1cccc2c1C(=O)c1ccc(/C=C/c3ccccc3)cc1S2(=O)=O do in these assays?
ALOX12 inh: inconclusive; TDP1 cell CPT: inconclusive; IL1B secr inh: 1; HT1080 IDH1KD tx: inconclusive; HT1080NT lethal: inconclusive; TDP1 cell noCPT: 23µM*

Results for O=c1ccn([C@@H]2O[C@H](COP(=O)(O)O)[C@@H](O)[C@H]2O)c(=O)[nH]1 ?
ALOX12 inh: -1%; TDP1 cell CPT: inconclusive; TDP1 cell noCPT: -21%

What do the screens show for `COc1ccc(C(C[N+](=O)[O-])c2c(C)[nH]n(-c3ccccc3)c2=O)cc1` (stereo unspecified)?
ALOX12 inh: inconclusive; TDP1 cell CPT: 13µM*; IL1B secr inh: -52*; HT1080 IDH1KD tx: -24%; HT1080NT lethal: inconclusive; TDP1 cell noCPT: 16µM*

Results for CCN([C@H](CO)CC(C)C)S(=O)(=O)c1ccccc1 ?
ALOX12 inh: 31%; TDP1 cell CPT: inconclusive; IL1B secr inh: 44; HT1080 IDH1KD tx: 7%; HT1080NT lethal: -1%; TDP1 cell noCPT: inconclusive

What do the screens show for `O=C(OCCOc1cccc(Cl)c1)c1cc(S(=O)(=O)N2CCCCC2)ccc1N1CCOCC1`?
ALOX12 inh: inconclusive; TDP1 cell CPT: 15µM*; IL1B secr inh: -14; HT1080 IDH1KD tx: -10%; HT1080NT lethal: -7%; TDP1 cell noCPT: 8.2µM*

What do the screens show for `CC(=O)C(C(C)=O)c1c(Cl)c(O)c(O)c2c(C(=O)c3ccccc3)coc12`?
ALOX12 inh: inconclusive; TDP1 cell CPT: 4.6µM*; IL1B secr inh: -16; HT1080 IDH1KD tx: 12µM*; HT1080NT lethal: inconclusive; TDP1 cell noCPT: 3.7µM*

How did C[C@@H](CCc1ccc(O)cc1)NCCc1ccc(O)c(O)c1 do in these assays?
ALOX12 inh: inconclusive; TDP1 cell CPT: 6µM*; TDP1 cell noCPT: 11µM*

What do the screens show for `COc1ccc2[nH]cc(CCNc3ncnc4ccc(-c5c(C)noc5C)cc34)c2c1`?
ALOX12 inh: -9%; TDP1 cell CPT: inconclusive; TDP1 cell noCPT: inconclusive

How did Cc1ccc2ccc[n+](Cc3ccccc3)c2c1 do in these assays?
ALOX12 inh: -1%; TDP1 cell CPT: 16µM*; IL1B secr inh: 20; HT1080 IDH1KD tx: -8%; HT1080NT lethal: 0%; TDP1 cell noCPT: 9.2µM*

How did CC(=O)NC1(C)CCN(Cc2cnc(-c3cccc(F)c3)s2)CC1 do in these assays?
ALOX12 inh: 50µM*

What do the screens show for `Cc1ccc(C)c(NC(=O)CSc2n[nH]c(-c3ccccn3)n2)c1`?
ALOX12 inh: 0%; TDP1 cell CPT: 23µM*; IL1B secr inh: 60; HT1080 IDH1KD tx: inconclusive; HT1080NT lethal: -21%; TDP1 cell noCPT: 18µM*

Results for O=C(Nc1ccc2nc(SCc3ccccc3)sc2c1)c1ccccc1F ?
ALOX12 inh: -17%; TDP1 cell CPT: 16µM*; TDP1 cell noCPT: 13µM*

Results for CCCCCC(O)(c1ccc(OC)cc1)C(CN1CCOCC1)c1ccccc1 (stereo unspecified) ?
ALOX12 inh: inconclusive; TDP1 cell CPT: 16µM*; IL1B secr inh: -30; HT1080 IDH1KD tx: inconclusive; HT1080NT lethal: inconclusive; TDP1 cell noCPT: 10µM*

How did CCOC(=O)c1c(C)[nH]c(C)c1S(=O)(=O)N1CCC(C(=O)N2CCN(c3cccc(C)c3)C(C)C2)CC1 (stereo unspecified) do in these assays?
ALOX12 inh: -24%; TDP1 cell CPT: 23µM*; TDP1 cell noCPT: inconclusive

Results for COc1cccc(CN2CCCN(S(=O)(=O)c3ccc(Br)cc3)CC2)c1 ?
TDP1 cell CPT: inconclusive; IL1B secr inh: -18; HT1080 IDH1KD tx: -29%; HT1080NT lethal: -13%; TDP1 cell noCPT: inconclusive

How did COC(=O)c1sccc1NC(=O)Nc1cccc([N+](=O)[O-])c1 do in these assays?
ALOX12 inh: 11%; TDP1 cell CPT: 2%; IL1B secr inh: 2; HT1080 IDH1KD tx: -7%; HT1080NT lethal: 4%; TDP1 cell noCPT: 10%

How did Cc1ccc(NC(=O)c2ccccc2NCC(=O)N2CC(=O)Nc3ccccc32)cc1 do in these assays?
ALOX12 inh: 4%

Results for CC(C)c1c(C#N)c(N)nc(SCC(=O)c2cc3ccccc3oc2=O)c1C#N ?
ALOX12 inh: 0%; TDP1 cell CPT: inconclusive; IL1B secr inh: -9; HT1080 IDH1KD tx: -6%; HT1080NT lethal: -2%; TDP1 cell noCPT: inconclusive

Results for Cc1cc2oc(C(=O)N(Cc3ccccc3Cl)C3CCS(=O)(=O)C3)cc(=O)c2cc1Cl (stereo unspecified) ?
ALOX12 inh: 3%

How did O=C(CCc1ncc(-c2ccc(Cl)cc2)o1)N1CCSCC1 do in these assays?
ALOX12 inh: 36%

What do the screens show for `CCCc1cc(C(=O)NC(C)c2ccccn2)sc1C` (stereo unspecified)?
ALOX12 inh: -83%

How did Nc1nc(SCC(=O)NCc2ccco2)[nH]c(=O)c1-c1ccccc1 do in these assays?
ALOX12 inh: 13%; TDP1 cell CPT: -7%; IL1B secr inh: 28; HT1080 IDH1KD tx: 14%; HT1080NT lethal: -3%; TDP1 cell noCPT: -8%

What do the screens show for `COC(=O)[C@@]12CCCN1[C@H](c1ccc(-c3ccc(OC)cc3)cc1)[C@@H]1C(=O)N(C)C(=O)[C@@H]12`?
ALOX12 inh: -15%; TDP1 cell CPT: 18µM*; IL1B secr inh: 7; HT1080 IDH1KD tx: -1%; HT1080NT lethal: -2%; TDP1 cell noCPT: 21µM*

How did COC(C(=O)Nc1ccc(S(=O)(=O)Nc2ccc(F)cc2)cc1)c1ccccc1 (stereo unspecified) do in these assays?
ALOX12 inh: -27%; TDP1 cell CPT: inconclusive; IL1B secr inh: -101*; HT1080 IDH1KD tx: inconclusive; HT1080NT lethal: inconclusive; TDP1 cell noCPT: inconclusive
